Reference: PubChem BioAssay AID1159580 (chemical genetic matrix, 2015)
Where “and” joins values, the source holds several entries; their conditions need not be identical. Identical values can stand only once. Screen size: about 5,500 compounds; about 2,000 (36%) were called active. Another 18% or so got no clear call; they are omitted. Cut-off read from the data, not from the text of the source: active = normalized growth mostly below about 0.91 (no sharp cut-off); inconclusive = no clear call, values can overlap the other calls; inactive = mostly above about 0.92. The list shows a part of the results.

Experiment: chemical genetic growth profiling, strain panel (AID 1159580);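 note: tested at 20 µM; growth read once vehicle control cultures reached saturation at 30 °C; 1 = growth at the plate median or of vehicle wells; lower values mean less growth of the strain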
Conditions: S. cerevisiae deletion strains, growth OD

Measured: normalized growth

CC(=O)OCC[N+](C)(C)C
active: locus YAL026C, strain drs2, stronger effect = lower value 1.1 [resistant] | locus YDR137W, strain rgp1, stronger effect = lower value 1.55 [resistant] | locus YDR159W, strain sac3, stronger effect = lower value 1.15 [resistant] | locus YDR195W, strain ref2 1.21 [resistant] | locus YLR221C, strain rsa3, stronger effect = lower value 1.1 [resistant] | locus YLR262C, strain YPT6 (second series), stronger effect = lower value 1.27 [resistant] | locus YNL248C, strain rpa49, stronger effect = lower value 1.12 [resistant] | locus YOR144C, strain elg1, stronger effect = lower value 1.09 [resistant] | locus YOR270C, strain vph1, stronger effect = lower value 0.749 | locus YPL256C, strain CLN2, stronger effect = lower value 1.24 [resistant] | locus YPR141C, strain kar3, stronger effect = lower value 1.09 [resistant]
inactive: locus YAL013W, strain DEP1, stronger effect = lower value 1.01 | locus YAL021C, strain ccr4, stronger effect = lower value 1.03 | locus YAL030W, strain snc1, stronger effect = lower value 1.02 | locus YBL061C, strain skt5, stronger effect = lower value 1.03 | locus YBR009C, strain hhf1, stronger effect = lower value 1.08 | locus YBR021W, strain FUR4, stronger effect = lower value 1.06 | locus YBR023C, strain chs3, stronger effect = lower value 1.05 | locus YBR171W, strain sec66, stronger effect = lower value 0.999 | locus YBR229C, strain ROT2, stronger effect = lower value 1.01 | locus YBR231C, strain swc5, stronger effect = lower value 1.03 | locus YBR279W, strain paf1, stronger effect = lower value 1.04 | locus YCL011C, strain gbp2, stronger effect = lower value 1.07 | locus YCL016C, strain dcc1, stronger effect = lower value 1.05 | locus YCL029C, strain bik1, stronger effect = lower value 1.04 | locus YCL069W, strain vba3, stronger effect = lower value 1.03 | locus YCR088W, strain abp1, stronger effect = lower value 1.02 | locus YDL005C, strain med2, stronger effect = lower value 1 | locus YDL035C, strain GPR1, stronger effect = lower value 0.961 | locus YDL040C, strain nat1, stronger effect = lower value 1.02 | locus YDL074C, strain BRE1, stronger effect = lower value 0.965 | locus YDL101C, strain DUN1, stronger effect = lower value 0.985 | locus YDL134C, strain PPH21, stronger effect = lower value 0.986 | locus YDL185W, strain tfp1, stronger effect = lower value 0.969 | locus YDL192W, strain arf1, stronger effect = lower value 1.02 | locus YDR001C, strain nth1, stronger effect = lower value 1.01 | locus YDR069C, strain doa4, stronger effect = lower value 1 | locus YDR101C, strain arx1, stronger effect = lower value 1.07 | locus YDR162C, strain NBP2, stronger effect = lower value 0.948 | locus YDR297W, strain sur2, stronger effect = lower value 1.02 | locus YDR318W, strain mcm21, stronger effect = lower value 1.01 | locus YDR334W, strain swr1, stronger effect = lower value 1.03 | locus YDR335W, strain msn5, stronger effect = lower value 1 | locus YDR388W, stronger effect = lower value 1.02 | locus YDR392W, strain spt3, stronger effect = lower value 1.13 | locus YDR502C, strain sam2, stronger effect = lower value 1.01 | locus YEL003W, strain gim4, stronger effect = lower value 1.01 | locus YEL037C, strain rad23, stronger effect = lower value 1.03 | locus YEL061C, strain CIN8 (second series), stronger effect = lower value 1.03 | locus YEL061C, strain CIN8, stronger effect = lower value 0.993 | locus YER015W, strain faa2, stronger effect = lower value 1.07 | locus YER016W, strain bim1, stronger effect = lower value 1.02 | locus YER110C, stronger effect = lower value 1.01 | locus YER111C, strain swi4, stronger effect = lower value 1.02 | locus YER155C, strain BEM2 (second series), stronger effect = lower value 1.11 | locus YER155C, strain BEM2, stronger effect = lower value 1.02 | locus YER167W, strain BCK2, stronger effect = lower value 1.01 | locus YFR010W, strain ubp6, stronger effect = lower value 1.01 | locus YGL078C, strain dbp3, stronger effect = lower value 1.03 | locus YGL086W, strain mad1, stronger effect = lower value 1.01 | locus YGL167C, strain pmr1, stronger effect = lower value 1.01 | locus YGL173C, strain kem1, stronger effect = lower value 1.02 | locus YGL227W, strain vid30, stronger effect = lower value 1.02 | locus YGL240W, strain doc1, stronger effect = lower value 1.11 | locus YGL248W, strain PDE1, stronger effect = lower value 0.99 | locus YGL253W, strain hxk2, stronger effect = lower value 1.03 | locus YGR135W, strain pre9, stronger effect = lower value 0.996 | locus YGR252W, strain gcn5, stronger effect = lower value 0.943 | locus YHR013C, strain ard1, stronger effect = lower value 1.11 | locus YHR027C, strain rpn1, stronger effect = lower value 1.02 | locus YHR030C, strain SLT2, stronger effect = lower value 1.01 and 1.08 | locus YHR079C, strain IRE1 (second series), stronger effect = lower value 1.02 | locus YHR079C, strain IRE1, stronger effect = lower value 1.1 | locus YHR094C, strain hxt1, stronger effect = lower value 1.02 | locus YHR129C, strain ARP1, stronger effect = lower value 1.01 | locus YHR142W, strain chs7, stronger effect = lower value 1.1 | locus YHR200W, strain rpn10, stronger effect = lower value 1.02 | locus YIL066C, strain RNR3, stronger effect = lower value 0.988 | locus YIL073C, strain SPO22, stronger effect = lower value 0.973 | locus YIL125W, strain kgd1, stronger effect = lower value 1.03 | locus YIR030C, strain dcg1, stronger effect = lower value 1.06 | locus YJL092W, strain hpr5, stronger effect = lower value 1.02 | locus YJL095W, strain BCK1 (second series), stronger effect = lower value 1.02 | locus YJL095W, strain BCK1, stronger effect = lower value 0.928 and 1.07 | locus YJL115W, strain asf1, stronger effect = lower value 1.03 | locus YJL129C, strain trk1, stronger effect = lower value 1.09 | locus YJL134W, strain LCB3, stronger effect = lower value 1.02 | locus YJL154C, strain vps35, stronger effect = lower value 1.03 | locus YJL164C, strain tpk1, stronger effect = lower value 1.05 | locus YJL166W, strain qcr8, stronger effect = lower value 1.04 | locus YJL168C, strain set2, stronger effect = lower value 1.03 | locus YJL187C, strain SWE1 (second series), stronger effect = lower value 0.951 | locus YJL187C, strain SWE1, stronger effect = lower value 1.02 | locus YJR043C, strain POL32, stronger effect = lower value 0.994 | locus YJR066W, strain TOR1, stronger effect = lower value 1.03 | locus YJR075W, strain HOC1, stronger effect = lower value 0.978 | locus YKL009W, strain mrt4, stronger effect = lower value 0.945 | locus YKL068W, stronger effect = lower value 1.01 | locus YKL085W, strain MDH1 (second series), stronger effect = lower value 1.01 | locus YKL085W, strain MDH1, stronger effect = lower value 1.01 | locus YKL160W, strain elf1, stronger effect = lower value 1.03 | locus YKR001C, strain vps1, stronger effect = lower value 0.975 | locus YKR026C, strain gcn3, stronger effect = lower value 1.03 | locus YKR091W, strain srl3, stronger effect = lower value 1.02 | locus YLL001W, strain dnm1, stronger effect = lower value 1.02 | locus YLL026W, stronger effect = lower value 1.03 | locus YLL041C, strain sdh2, stronger effect = lower value 1.02 | locus YLR027C, strain aat2, stronger effect = lower value 1.02 | locus YLR039C, strain RIC1, stronger effect = lower value 0.756 | locus YLR058C, strain SHM2, stronger effect = lower value 0.972 | locus YLR102C, strain apc9, stronger effect = lower value 1.01 | locus YLR113W, strain HOG1, stronger effect = lower value 1.14 | locus YLR258W, strain gsy2, stronger effect = lower value 1.04 | locus YLR262C, strain YPT6, stronger effect = lower value 0.801 | locus YLR268W, strain sec22, stronger effect = lower value 0.967 | locus YLR320W, strain mms22, stronger effect = lower value 1.1 | locus YLR330W, strain CHS5, stronger effect = lower value 0.998 | locus YLR342W, strain FKS1 (second series), stronger effect = lower value 0.986 | locus YLR342W, strain FKS1, stronger effect = lower value 1.01 | locus YLR357W, strain rsc2, stronger effect = lower value 1.12 | locus YLR370C, strain arc18, stronger effect = lower value 1.03 | locus YLR371W, strain rom2, stronger effect = lower value 1.08 | locus YLR384C, strain iki3, stronger effect = lower value 1.02 | locus YLR418C, strain cdc73, stronger effect = lower value 0.99 | locus YML016C, strain PPZ1, stronger effect = lower value 0.993 | locus YML032C, strain rad52, stronger effect = lower value 0.918 | locus YML120C, strain ndi1, stronger effect = lower value 1.04 | locus YML124C, strain tub3, stronger effect = lower value 1 | locus YMR058W, strain fet3, stronger effect = lower value 1.05 | locus YMR078C, strain ctf18, stronger effect = lower value 1.02 | locus YMR125W, strain sto1, stronger effect = lower value 1.05 | locus YMR129W, stronger effect = lower value 1.02 | locus YMR205C, strain PFK2, stronger effect = lower value 1.08 | locus YMR223W, strain ubp8, stronger effect = lower value 0.978 | locus YMR231W, strain pep5, stronger effect = lower value 0.993 | locus YMR307W, strain GAS1, stronger effect = lower value 1.07 | locus YNL067W, strain RPL9B, stronger effect = lower value 0.961 | locus YNL071W, strain lat1, stronger effect = lower value 1.04 | locus YNL183C, strain NPR1, stronger effect = lower value 1.04 | locus YNL209W, strain ssb2, stronger effect = lower value 1.02 | locus YNL233W, strain BNI4, stronger effect = lower value 0.973 | locus YNL250W, strain rad50, stronger effect = lower value 1.02 | locus YNL271C, strain bni1, stronger effect = lower value 1.01 | locus YNL298W, strain CLA4, stronger effect = lower value 1.01 | locus YNL307C, strain MCK1, stronger effect = lower value 1.03 | locus YNL322C, strain KRE1 (second series), stronger effect = lower value 1.07 | locus YNL322C, strain KRE1, stronger effect = lower value 1.02 | locus YNR049C, strain mso1, stronger effect = lower value 1.01 | locus YNR052C, strain pop2, stronger effect = lower value 1.02 | locus YOL012C, strain htz1 1.26 | locus YOL147C, strain pex11, stronger effect = lower value 1.03 | locus YOR001W, strain rrp6, stronger effect = lower value 0.99 | locus YOR061W, strain CKA2, stronger effect = lower value 0.994 | locus YOR069W, strain VPS5, stronger effect = lower value 1.01 | locus YOR070C, strain gyp1, stronger effect = lower value 1.02 | locus YOR080W, strain dia2, stronger effect = lower value 1.02 | locus YOR083W, strain WHI5, stronger effect = lower value 1.05 | locus YOR106W, strain vam3, stronger effect = lower value 1.08 | locus YOR136W, strain idh2, stronger effect = lower value 1.02 | locus YOR184W, strain ser1, stronger effect = lower value 0.988 | locus YOR231W, strain MKK1, stronger effect = lower value 1.08 | locus YOR265W, strain rbl2, stronger effect = lower value 1.02 | locus YOR290C, strain snf2, stronger effect = lower value 1.06 | locus YOR316C, strain cot1, stronger effect = lower value 1.01 | locus YPL051W, strain arl3, stronger effect = lower value 1.05 | locus YPL055C, strain LGE1, stronger effect = lower value 0.982 | locus YPL078C, strain atp4, stronger effect = lower value 1.04 | locus YPL106C, strain sse1, stronger effect = lower value 1.02 | locus YPL240C, strain hsp82, stronger effect = lower value 1.01 | locus YPL241C, strain CIN2, stronger effect = lower value 1 | locus YPR119W, strain clb2, stronger effect = lower value 1.01 | locus YPR163C, strain tif3, stronger effect = lower value 1.01 | locus YPR167C, strain met16, stronger effect = lower value 1.03 | strain wtn01, stronger effect = lower value 0.996
